Some test systems named below: SK-MEL-2 melanoma; EKVX NSCLC; SN12C renal; UO-31 renal; TK-10 renal; ACHN renal; CAKI-1 renal; A498 renal; CCRF-CEM leukemia; MOLT-4 leukemia; SR leukemia; RPMI-8226 leukemia; OVCAR-8 ovarian; OVCAR-5 ovarian; OVCAR-4 ovarian; SK-OV-3 ovarian; IGROV1 ovarian; OVCAR-3 ovarian; HS 578T breast; NCI/ADR-RES ovarian.
What all share (assay): NCI-60 one-dose screen, 48 h (100 = growth as untreated, 0 = no growth, -100 = all killed)
Conditions in all cases: 10 µM unless noted

SMILES strings stand for the structures. This is part of a sample that, as a whole, favours compounds with a hit. Of some 83,000 tested, about 20% had one in any assay.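 Interpretation: 100, growth as untreated; towards 0, rising growth inhibition; 0, no net growth; 0 to -100, cell death. Compounds scoring below 10 were considered active.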 A number with no mark means an inactive call. Activity calls are given as the source filed them.

Our source for the growth values is PubChem BioAssay (NCI).

For `COc1ccc(-c2nc3cc(C(=O)NC4CCCCC4)ccc3n2C2CCCCC2)cc1`, the growth with SK-MEL-2 melanoma was 92.4%; in the assay with EKVX NSCLC, 69.2%; in the assay on SN12C renal, 96.4%; in the assay with UO-31 renal it was 82.6%; in the assay on TK-10 renal it was 91.5%; with ACHN renal, 87%. The growth is 89.2% in the assay on CAKI-1 renal; 103% in the assay with A498 renal; 94.4% in the assay on CCRF-CEM leukemia; 74.5% in the assay on MOLT-4 leukemia; 51.2% in the assay with SR leukemia; 79.2% in the assay with RPMI-8226 leukemia. Moreover, the growth in the assay with OVCAR-8 ovarian was 107%; in the assay on OVCAR-5 ovarian it was 85.6%; with OVCAR-4 ovarian it was 86.6%; in the assay with SK-OV-3 ovarian, 98.7%; in the assay with IGROV1 ovarian, 101%; in the assay with OVCAR-3 ovarian it was 89.1%. Also, the growth is 105% with HS 578T breast and 90.7% in the assay with NCI/ADR-RES ovarian.

`COc1ccc(Cn2cc3c(c2)-c2oncc2CC3)cc1`: the growth with SK-MEL-2 melanoma is 68%; with EKVX NSCLC, 66.3%; in the assay with SN12C renal it was 77.8%; in the assay with UO-31 renal it was 68.2%; in the assay with TK-10 renal, 101%; in the assay with ACHN renal, 99.2%. Also, the growth was 64% with CAKI-1 renal; 57.7% in the assay with A498 renal; 35.2% with CCRF-CEM leukemia; 58% in the assay on MOLT-4 leukemia; 40.7% in the assay with SR leukemia; 48.9% with RPMI-8226 leukemia. The growth in the assay with OVCAR-8 ovarian is 83.2%; in the assay on OVCAR-5 ovarian it was 83.9%; in the assay on OVCAR-4 ovarian, 89.8%; with SK-OV-3 ovarian, 67.1%; in the assay on IGROV1 ovarian, 49.6%; in the assay with OVCAR-3 ovarian, 108%. The growth in the assay with HS 578T breast was 70.9%; in the assay with NCI/ADR-RES ovarian it was 33.7%.

For the compound `CC(C)(C)n1cc(-c2ccnc(NCCNS(=O)(=O)c3cccc4ccccc34)c2)c(-c2cccc(O)c2)n1`, the growth was 81.7% in the assay on SK-MEL-2 melanoma; 69.8% in the assay with EKVX NSCLC; 72.5% in the assay with SN12C renal; 70.2% in the assay with UO-31 renal; 97.2% in the assay with TK-10 renal; 70.1% in the assay with ACHN renal. Besides, the growth was 73.7% with CAKI-1 renal; 73.1% with A498 renal; 60.1% with CCRF-CEM leukemia; 53.4% in the assay on MOLT-4 leukemia; 30.1% in the assay on SR leukemia; 27.4% with RPMI-8226 leukemia. In addition, the growth in the assay with OVCAR-8 ovarian is 65.9%; in the assay with OVCAR-5 ovarian, 84.4%; with OVCAR-4 ovarian, 80.1%; with SK-OV-3 ovarian, 81.9%; with IGROV1 ovarian it was 87%; with OVCAR-3 ovarian it was 91%. Also, the growth with HS 578T breast is 84.6%; with NCI/ADR-RES ovarian, 77%.

On to `C=C(CNCCc1ccc(O)cc1)[C@@H]1CC[C@]2(CO)CC[C@]3(C)[C@H](CC[C@@H]4[C@@]5(C)CCC(N)C(C)(C)[C@@H]5CC[C@]43C)[C@@H]12` (stereo not given in full), for which the growth in the assay on SK-MEL-2 melanoma is -81.4% (active); in the assay with EKVX NSCLC, -62.8% (active); in the assay with SN12C renal, -81.7% (active); with UO-31 renal, -98.9% (active); in the assay on TK-10 renal, -84.5% (active); with ACHN renal, -71.9% (active). For the same compound, the growth in the assay on CAKI-1 renal is -81.8% (active); with A498 renal it was 64.5%; in the assay with CCRF-CEM leukemia, -26.8% (active); with MOLT-4 leukemia, -32.4% (active); in the assay on SR leukemia, -43.9% (active); with RPMI-8226 leukemia, -46.5% (active). Also, the growth with OVCAR-8 ovarian was -56.8% (active); in the assay with OVCAR-5 ovarian, 11.4%; in the assay with OVCAR-4 ovarian, -16.2% (active); in the assay with SK-OV-3 ovarian, -6.7% (active); with IGROV1 ovarian, -57.3% (active); in the assay with OVCAR-3 ovarian, -53.5% (active). Further, the growth in the assay on HS 578T breast was -66% (active); in the assay with NCI/ADR-RES ovarian, 60.4%.

Regarding `CCOC(=O)c1c(C)n2c(=O)cc(C)c3c(OC(C)=O)c(OC(C)=O)cc1c32`, the growth in the assay with SK-MEL-2 melanoma was 87%; in the assay with EKVX NSCLC, 93.1%; in the assay with SN12C renal, 74.3%; with UO-31 renal, 71%; in the assay on TK-10 renal it was 96%; with ACHN renal it was 58.3%. In addition, the growth in the assay on CAKI-1 renal was 72.2%; in the assay on A498 renal, 116%; in the assay on CCRF-CEM leukemia, 3.61% (active); in the assay with MOLT-4 leukemia, 19.3%; in the assay with SR leukemia, 17.8%; in the assay on RPMI-8226 leukemia, 42.3%. Also, the growth was 62.2% with OVCAR-8 ovarian; 99.2% with OVCAR-5 ovarian; 34.6% in the assay with OVCAR-4 ovarian; 103% in the assay on SK-OV-3 ovarian; 76.9% in the assay with IGROV1 ovarian; 6.3% (active) with OVCAR-3 ovarian. Also, the values for the growth with HS 578T breast and in the assay with NCI/ADR-RES ovarian were 91.4% and 33%, respectively.

Regarding `CO[C@H]1/C=C/O[C@@]2(C)Oc3c(C)c(O)c4c(O)c(c5c(nc6cc(C)ccn65)c4c3C2=O)NC(=O)/C(C)=C\C=C\[C@H](C)[C@H](O)[C@@H](C)C(O)[C@@H](C)[C@H](OC(C)=O)[C@@H]1C` (stereo not given in full), the growth with SK-MEL-2 melanoma is 93.1%; with EKVX NSCLC, 101%; in the assay on SN12C renal, 98.6%; in the assay with UO-31 renal, 76.3%; in the assay with TK-10 renal, 102%; in the assay on ACHN renal, 99.5%. The growth in the assay with CAKI-1 renal was 94.6%; in the assay on A498 renal it was 134%; with CCRF-CEM leukemia, 101%; with MOLT-4 leukemia, 89.8%; in the assay on SR leukemia it was 99.3%; in the assay on RPMI-8226 leukemia it was 104%. Besides, the growth is 98.3% in the assay on OVCAR-8 ovarian; 113% with OVCAR-5 ovarian; 100% with OVCAR-4 ovarian; 31.9% in the assay with SK-OV-3 ovarian; 97% in the assay with IGROV1 ovarian; 104% in the assay with OVCAR-3 ovarian. Further, the growth in the assay on HS 578T breast is 72%; with NCI/ADR-RES ovarian it was 104%.

As to `CCCCCCCCNc1ncnc2c1ncn2Cc1nnc2c3ccccc3c(Cl)nn12`, the growth in the assay with SK-MEL-2 melanoma was 16.7%; in the assay with EKVX NSCLC it was 57.3%; with SN12C renal, 29.7%; with UO-31 renal, 23.6%; in the assay with TK-10 renal it was 43.8%; in the assay on ACHN renal, 28.5%. Moreover, the growth in the assay on CAKI-1 renal was 16.7%; in the assay on A498 renal it was 69.8%; in the assay with CCRF-CEM leukemia, 24.2%; with MOLT-4 leukemia, 12.3%; in the assay on SR leukemia, 16.7%; in the assay with RPMI-8226 leukemia, 35.4%. The growth in the assay on OVCAR-8 ovarian was 30%; in the assay with OVCAR-5 ovarian, 102%; in the assay with OVCAR-4 ovarian, 42.9%; in the assay on SK-OV-3 ovarian, 4.2% (active); in the assay on IGROV1 ovarian it was 31.4%; with OVCAR-3 ovarian it was 58%. Moreover, the figures for the growth in the assay with HS 578T breast and in the assay on NCI/ADR-RES ovarian were 54.3% and 35.3%, respectively.

Regarding `O=C1CCc2c(sc3[nH]c(=S)n(-c4cc(C(F)(F)F)cc(C(F)(F)F)c4)c(=O)c23)C1`, the growth with SK-MEL-2 melanoma was -31.3% (active); in the assay on EKVX NSCLC, -8.72% (active); in the assay with SN12C renal, 8.54% (active); in the assay on UO-31 renal, -57.5% (active); with TK-10 renal, 2.81% (active); with ACHN renal, 3.08% (active). Further, the growth in the assay on CAKI-1 renal is 0.877% (active); with A498 renal, -18.2% (active); with CCRF-CEM leukemia, 1.71% (active); with MOLT-4 leukemia it was 11%; with SR leukemia, 13.4%; with RPMI-8226 leukemia it was -23.7% (active). The growth with OVCAR-8 ovarian was 1.35% (active); in the assay with OVCAR-5 ovarian, -24.4% (active); in the assay on OVCAR-4 ovarian, 4.84% (active); with SK-OV-3 ovarian, -18.7% (active); in the assay on IGROV1 ovarian it was -10.5% (active); in the assay on OVCAR-3 ovarian, -13.3% (active). The figures for the growth in the assay on HS 578T breast and in the assay on NCI/ADR-RES ovarian were -6.29% (active) and -13.4% (active), respectively.
